# Out of some 2,300 compounds screened, about 1,100 (48%) were called active. So high a share suggests a set chosen from earlier hits. The list shows a part of the results. Entries with a potency or affinity are not part of this list. A number with no mark means an inactive call. No rule for the calls is given here.
# Assay: S. typhi counter-screen signal inhibition – fluorescence, 4 h, counter-screen for PhoP regulon inhibitor project, dose response (AID 2384)
# Conditions: S. typhi GFP reporter counter-screen; series mostly up to 150 µM; inhibition: at the top concentration
row,SMILES,inhibition [%]
1,CCOc1ccc(Cl)cc1/C=N/O,26
2,COc1ccccc1/C=C/C(=O)Nc1cccc(C(C)=O)c1,33.4
3,COc1ccc2c(c1)CC1(CN2C)C(=O)NC(=O)N(CCc2ccccc2)C1=O (stereo not drawn),21.6
4,CCOC(=O)c1nc2cc3n(c(CC(C)C)c-2c1C)CC(C)=C3C,35.8
5,CCOC(=O)c1ccc(N2Cc3ccccc3C2=NC(=O)c2cccc([N+](=O)[O-])c2)cc1,-24.8
6,CC(C)Oc1ccc(N2CC(C(=O)Nc3ccccc3F)CC2=O)cc1 (stereo not drawn),4.81
7,COc1ccc2nc(NC(=O)C3CC(=O)N(c4ccccc4)C3)sc2c1 (stereo not drawn),-6.56
8,CCOc1ccc(N2CC(C(=O)OCC(=O)NCc3ccccc3)CC2=O)cc1 (stereo not drawn),10.8
9,COc1ccc(Nc2c3c(nc4ccc(C)cc24)CCC3)cc1,19
10,COc1cccc(-c2ccc(SCc3ccccn3)nn2)c1,0.91
11,COc1ccccc1-c1nc(C(F)(F)F)c(OC)o1,-18.3
12,Cc1cc(C)cc(NC(=O)CSc2nnc(CNC(=O)c3cccs3)o2)c1,-13.1
13,Cc1ccc(CSc2nc3c(c(=O)[nH]2)CCC3)cc1,2.42
14,COc1cc(CNCCCN2CCOCC2)c(Br)cc1OCC(=O)Nc1ccccc1C,30.8
15,Cc1ccc(C)c(OCC(=O)Nc2cccc(C(=O)O)c2)c1C,8.53
16,Fc1cccc(Cl)c1CSc1ccc(-c2ccco2)nn1,-38.2
17,Cc1cccc(CSCCNC(=O)COc2ccc(Cl)cc2)c1,7.31
18,CCC(Oc1ccccc1)C(=O)Nc1nnc(S(=O)(=O)N2CCCCC2)s1 (stereo not drawn),-24.2
19,ON=C1/C(=N\O)CC2(C/C1=N/O)OCCO2,9.69
20,CC(C)(C)c1ccc(OCCNC(=S)Nc2ccccc2)cc1,-4.71

row,SMILES,inhibition [%]
1,O=C(NCCOc1ccccc1)c1ncn[nH]1,21.1
2,O=C(O)COc1ccccc1/C=N/NC(=O)c1cccc(S(=O)(=O)N2CCOCC2)c1,-4.06
3,O=C(N/N=C/c1cccnc1)c1ccc([N+](=O)[O-])cc1Cl,18.8
4,Cc1noc(C)c1S(=O)(=O)N1CCC(Cc2ccccc2)CC1,-13.9
5,Cc1cccc(C(=O)NCCC(=O)Nc2ccc(F)c([N+](=O)[O-])c2)c1,21.8
6,O=[N+]([O-])c1ccc2oc(C3CCCCC3)nc2c1,0
7,O=C(N/N=C/c1ccco1)c1cccc(NC(=O)c2cccc(Cl)c2)c1,-0.93
8,CC(C)=CCN1CCN(Cc2nc(-c3ccccc3)cs2)CC1CCO (stereo not drawn),6.37
9,CCO[C@H]1OC(C(=O)O)=C[C@@H](c2ccccc2)[C@@H]1CCCO,1.28
10,Cc1cccc2cc(C(c3nnnn3Cc3ccccc3)N3CCN(C)CC3)c(=O)[nH]c12 (stereo not drawn),6.04
11,O=C(NC1=NCCS1)c1cccc2ccccc12,-9.46
12,O=C1CCCC2=C1C(c1ccncc1)Nc1ccccc1N2 (stereo not drawn),-4.56
13,CCn1nnnc1NCc1cccc(Cl)c1,-8.55
14,Clc1ccc(Nc2nc(C3CC3)cs2)cc1,16.3
15,CCN(CC(=O)Nc1ccc(C(=O)OC)cc1)C1CCCCC1,15.5
16,CC(c1ccccc1)(c1ccccc1)c1ccncc1,-5.37
17,COc1ccc(C2C(C(=O)NCc3cccnc3)c3ccccc3C(=O)N2C)cc1OC (stereo not drawn),13
18,C1=Nc2ccccc2CN1c1ccccc1,30.4
19,CCC(Sc1nc2ccncc2[nH]1)C(=O)Nc1ccc(C)c(Cl)c1 (stereo not drawn),-0.03
20,Cc1cc(C(=O)Nc2cccnc2)on1,-13.8

row,SMILES,inhibition [%]
1,Cc1cc(N2CCN(C3CCCCC3)CC2)nc2cccc(O)c12,21.7
2,CCCCNC(=O)CCC(=O)Nc1ccc2nc(N3CCC(C)CC3)cc(C)c2c1,-2.01
3,COc1cccc2[nH]c3c(N4CCN(Cc5ccc6c(c5)OCO6)CC4)ncnc3c12,29.9
4,CCn1c(O)c(N=NC(=O)CNC(=O)/C=C/c2ccco2)c2ccccc21,-2.56
5,COc1ccc2[nH]cc(C(=O)CCl)c2c1,12
6,O=C(NC1CCCCC1)c1ccc(S(=O)(=O)NCc2cccnc2)cc1,-16.9
7,O=C(Cc1ccc(F)cc1)NC1CCCC1,9.26
8,Cc1ccc(C)c(OCc2ccc(C(=O)NN)o2)c1,1.74
9,Cn1ncc(N=Cc2ccccc2O)c1C(=O)N1CCOCC1,9.29
10,Cc1nc(-c2ccc(C(=O)N3CCOCC3)cc2)cs1,0.47
11,CCOc1ccc(OCCSc2nc3ccccc3[nH]2)cc1,2.54
12,CCOc1ccc(NC(=S)Nc2cc(C)[nH]n2)cc1,4.04
13,O=S(=O)(Nc1ncccn1)c1ccc(NC(=S)Nc2cccc(Cl)c2)cc1,-59.1
14,Cc1cc(NS(=O)(=O)c2ccc(NC(=S)NC(=O)c3cccnc3)cc2)no1,2.76
15,Cc1ccc(NC(=O)OCc2cccs2)cc1,25.9
16,CC1CCCC(NC(=O)COC(=O)Cc2c[nH]c3ccccc23)C1C (stereo not drawn),6.25
17,Cc1ccc(-c2c(C)n([O-])c3c([n+]2=O)CCCC3)o1,12.3
18,COc1ccccc1OCc1nnc(SCC(=O)NCc2ccco2)n1Cc1ccco1,-6.42
